AmpC detergent – blocks E. coli AmpC beta-lactamase in detergent assay | AmpC hydrolysis of nitrocefin, absorbance 480 nm, 0.01% Triton | Potency, µM (titrated, usually from 114 µM), inactives show top-dose activity change, negative = inhibition, usual class: inhibitors | 0.041% of 370,000 active;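 note: 0% = no-compound wells and -100% = no-enzyme wells; nearly all actives have a fitted effect of over 25% in size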
Target sequence (P00811 whole entry, looked up): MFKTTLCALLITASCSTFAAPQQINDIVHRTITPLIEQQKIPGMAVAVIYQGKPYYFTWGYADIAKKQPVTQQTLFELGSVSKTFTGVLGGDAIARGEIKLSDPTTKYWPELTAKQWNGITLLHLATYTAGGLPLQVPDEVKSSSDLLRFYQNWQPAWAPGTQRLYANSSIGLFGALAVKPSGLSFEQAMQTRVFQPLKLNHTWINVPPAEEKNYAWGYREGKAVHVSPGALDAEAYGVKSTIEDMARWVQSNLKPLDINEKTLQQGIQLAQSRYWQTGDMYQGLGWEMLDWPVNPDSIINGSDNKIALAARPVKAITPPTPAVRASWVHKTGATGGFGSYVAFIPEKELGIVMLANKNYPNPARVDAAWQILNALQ
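AmpC (5.3 nM in the dispensed reagent) in 20 mM phosphate pH 7.0 with 0.01% (detergent screen) or 0.0001% Triton X-100 was preincubated with compounds for 15 min at room temperature. Nitrocefin was then added from an 800 uM solution, and hydrolysis was followed at 480 nm.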
AMA1 RON2 block – inhibitors of Plasmodium falciparum AMA1-RON2 interaction | Potency, µM (doses to about 58.2 µM), inactives show at the highest dose activity change, negative = inhibition, most hits filed as inhibitors | AlphaScreen AMA1-biotinylated RON2 peptide binding | 0.2% of 360,000 active | AID 720542;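 note: 0% = vehicle wells and -100% = peptide control; nearly all actives have a fitted effect of over 45% in size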
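AMA1 (3D7) with his tag at 25 nM final met compounds first, then biotinylated RON2 peptide at 25 nM; detection used donor plus acceptor beads, 10 µg/mL apiece, read by AlphaScreen after 30 min at room temperature.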
SARS PLpro yeast – inhibitors of SARS-CoV papain-like protease in yeast; Potency, µM (series often up to 32.9 µM), inactives show at the top dose activity, positive = growth rescue, most hits filed as activators; AID 485353; 0.19% of 330,000 active; S. cerevisiae expressing SARS-CoV PLpro, growth rescue; calls by dose curve; note: 0% is about no effect; nearly all actives have a fitted effect of over 55% in size
Vaccinia mCherry – vaccinia inhibition (mCherry reporter); Vaccinia virus mCherry reporter infection, fluorescence; Potency, µM (top dose mostly 36.5 µM), without a hit: at the highest dose activity change, negative = inhibition, actives largely listed as inhibitors; 0.63% of 310,000 active; calls by dose curve; tested in A549 cells; note: % is set by controls: 0 for no effect and ±100 for the full control effect; nearly all actives have a fitted effect of over 35% in size
AmpC no deterg – AmpC beta-lactamase inhibition without detergent; P00811; Potency, µM (highest dose often 57.1 µM), without a hit: at the top dose activity change, negative = inhibition, hits mostly inhibitors; AID 485341; AmpC nitrocefin hydrolysis, absorbance 480 nm, 0.0001% Triton; 0.52% of 330,000 active;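 note: plate controls were no compound for no effect and no enzyme for full effect; nearly all actives have a fitted effect of over 20% in size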
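AmpC (5.3 nM in the dispensed reagent) in 20 mM phosphate pH 7.0 with 0.01% (detergent screen) or 0.0001% Triton X-100 was preincubated with compounds for 15 min at room temperature. Nitrocefin was then added from an 800 uM solution, and hydrolysis was followed at 480 nm.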
VACV Venus inh – inhibitors of vaccinia virus (Venus reporter); Vaccinia virus Venus reporter expression, fluorescence; Potency, µM (highest dose often 36.5 µM), inactives show top-dose activity change, negative = inhibition, usual class: inhibitors; 0.46% of 330,000 active; AID 720580; calls by dose curve; tested in A549 cells; note: % is set by controls: 0 for no effect and ±100 for the full control effect; nearly all actives have a fitted effect of over 30% in size
Active calls of the source: *; i = inactive; ? = inconclusive; . = not tested or not shown; [ ] = dose if it differs, or a comment. This is a sample that favours compounds with a hit; in the whole collection about 1.3% have one here. Unless noted, calls come from the whole dose curve; as a rule, active = well fitted curve in the direction sought with a large enough effect; inconclusive = small, poorly fitted or top-dose-only effect, or another doubt; inactive = no such curve, though single readings can be large; an effect the other way counts as inactive or inconclusive. Potency is the fitted concentration of half-maximal effect.

SMILES | AmpC detergent | AMA1 RON2 block | SARS PLpro yeast | Vaccinia mCherry | AmpC no deterg | VACV Venus inh
CCCCn1nc2cc(C(=O)NCC3CC3)ccc2c1OCC | 4% | 0% | -3% | 4% | -23% | -17%
CC[N+](C)(C)c1ccc(/C=C/c2ccnc3ccccc23)cc1 | . | . | . | i | . | i
Cc1cccc(N2CCc3c2nc2ccc(Br)cc2c3N)c1 | ? | -4% | -8% | 11µM* | -37% | ?
N#C/C(=C\c1ccc(-c2ccc(C(=O)O)cc2)o1)C(=O)Nc1ccccc1C(=O)O | -8% | . | . | -19% | . | -5%
COc1ccc2[nH]c3c(N4CCc5ccccc5C4)ncnc3c2c1 | 5% | -25% | -19% | ? | 0% | 14µM*
O=C(O)c1ccc(C2CCCCC2)cn1 | -2% | 13µM* | -6% | . | -10% | .
CS(=O)(=O)N(CC(=O)Nc1ccc2c(c1)OCO2)Cc1ccc(Cl)cc1 | 1% | -7% | -1% | . | 0.28µM* | -23%
CC[N+](CC)(CC)c1ccc(/C=C/c2ccnc3ccccc23)cc1 | . | . | . | i | . | i
CCOc1ccc(C(=O)Nc2ccc3nc(SCc4ccccc4)sc3c2)cc1 | 10% | . | . | ? | . | 10µM*
Cc1ccc(NCC(=O)N/N=C\c2ccc([N+](=O)[O-])o2)cc1 | -7% | ? | 29% | 11µM* | -23% | ?
CCOC(=O)CCCCCC(=O)Nc1ccc2c(c1)CC(=O)N([C@H](C)CO)C[C@@H](C)[C@H](CN(C)Cc1ccc3c(c1)OCO3)O2 | . | -7% | 0% | i | 292% | -20%
O=C(NCC1Cc2cccc(-c3cccnc3)c2O1)c1cc(-c2ccccc2)n[nH]1 (stereo not given) | . | . | . | i | . | -16%
CC(=O)c1ccc(F)c(-c2cc(C)cc3c2OC(CNC(=O)C2CCCCN2C)C3)c1 (stereo not given) | . | . | . | -21% | . | -7%
CC1(OC(=O)CCc2ccccc2)C(=O)C=C2C=C(c3ccsc3)OC=C2C1=O (stereo not given) | -1% | . | 1% | . | 28µM* | .
Cc1cc(C)c(S(=O)(=O)/N=C2\C=C(NS(=O)(=O)c3ccccc3)C(=O)c3ccccc32)c(C)c1 | -2% | -16% | 0% | ? | -53% | 2%
COc1cc2nc(N3CCCN(C)CC3)nc(NC3CCN(C)C3)c2cc1OC (stereo not given) | . | . | . | ? | . | 11µM*
CCCCOc1cccc(C(=O)NC(=S)Nc2cccnc2)c1 | ? | 2% | ? | ? | -18% | -1%
CC(C)Cc1nc2cc(NS(=O)(=O)N(C)C)cc(C(=O)N3CCN(c4ccccc4)CC3)c2n1C | . | . | . | i | . | ?
C=CCOc1ccc(C[C@H](N)C(=O)NC[C@H]2O[C@@H](n3cnc4c(N)ncnc43)[C@H](O)[C@@H]2O)cc1 | . | 18% | -3% | i | -5% | -4%
CC(C)NC(=O)c1cn([C@H]2CC[C@@H](NC(=O)/C=C/c3cccs3)CC2)nn1 | . | . | . | -1% | . | -17%
O=C(N/N=C/c1c(O)n(CCc2ccc(F)cc2)c(=O)[nH]c1=O)c1ccccc1 | 2% | 95% | 2% | . | -19% | .
COc1ccccc1Nc1nn2c(=O)c3ccc(C(=O)NCCC4=CCCCC4)cc3nc2s1 | 23% | . | . | 8.9µM* | . | 7.9µM*
O=C(/C=C\c1ccco1)Nc1nc(-c2ccc3ccccc3c2)cs1 | -1% | -18% | -2% | ? | -40% | ?
COc1ccccc1N1CCN(C(c2ccc(N(C)C)cc2)c2nnnn2CCc2ccccc2)CC1 (stereo not given) | ? | 20µM* | 2% | -20% | 21% | -15%
Cc1cc(C)n(-c2ccc(C(=O)NCC3Cc4cc(-c5cnccn5)ccc4O3)cc2)n1 (stereo not given) | . | . | . | -8% | . | -7%
COC(=O)C1CCN(Cc2ccc3c(c2)CN(C(=O)c2cc(C4CC4)on2)CCO3)CC1 | . | . | . | -3% | . | 9%
Cc1cc(C2CCCCC2)n(O)c(=O)c1 | 6% | 69% | . | 4.5µM* | 1% | ?

Screening data (PubChem BioAssay)
